About 13,000 (27%) of roughly 48,000 compounds showed an effect of 50% or more. Some of the results follow.
Test system: Wolbachia pipientis
Assay: Anti-Wolbachia Cell-Based Screen
Assay type: functional
Set-up: scale not given: in the data most compounds retested in dose-response had high values
Conditions: 5 µM

| SMILES | Percent Effect |
| --- | --- |
| O=c1[nH][nH]cc1-c1ccnc(NCCN2CCCC2)n1 | -6.447% |
| Cc1cccc2c1cnn2CCCNC(=O)CCCC(=O)O | -9.765% |
| Cn1cc(C(=O)N2CCC(c3cc(CCO)n(C)n3)C2)cn1 (stereo unspecified) | 181.5% |
| CCCC1(CO)CCCN(Cc2ncccn2)C1 (stereo unspecified) | -3.233% |
| O=C(c1ccoc1)N1CCc2c(COCC3CC3)cncc2C1 | -80.75% |
| Cc1cc(C)n2nc(C(=O)N3CCCC4(CNC(=O)O4)C3)cc2n1 (stereo unspecified) | 1.638% |
| CC(C)n1c(C(=O)N2CCCC2)nc2c1CCN(C)C2.O=C(O)C(F)(F)F | -17.76% |
| Nc1ncnc2nc(C3CCN(C(=O)Cc4ccc(F)cc4)C3)ccc12 (stereo unspecified) | 118.1% |
| CNC(=O)C1CCCCN1C(=O)c1csc(-c2ccc(C)o2)n1 (stereo unspecified) | -2.315% |
| Cc1cc(NC(=O)CNc2cccc(OC(F)F)c2C)n(C)n1 | -2.043% |
| COc1cc(C2CC(=O)c3c(O)cc(O)cc3O2)ccc1O (stereo unspecified) | 4.847% |
| Cc1nccn1C1(C(=O)O)CCN(Cc2ccc3nsnc3c2)CC1 | 4.136% |
| CN1CCC(c2cccc(-c3ccc(C(=O)O)cc3)n2)CC1 | 143.4% |
| CC(C(=O)N1CCN(C(=O)c2ccc(F)cc2F)CC1)n1ccnc1 (stereo unspecified) | -6.751% |
| CC(C)N(C)S(=O)(=O)c1ccc2c(c1)CCN(C(=O)c1cnccn1)C2 | 109.6% |
| CC(C)N(C)S(=O)(=O)N(Cc1cccs1)Cc1cccs1 | -8.549% |
| Cn1cc(CNCC2(O)CCCCC2)c(-c2cccnc2)n1 | 2.797% |
| CC(C)c1nc2cc(NC(=O)Cn3ccc(=O)[nH]c3=O)ccc2o1 | -1.465% |
| O=C(c1cccn1Cc1cccs1)N1CCN(C2CC2)CC1 | 5.207% |
| CCCN1CCC(NC(=O)c2csc(C)c2-c2ccccc2)CC1 | 2.697% |
| CN(C)C(CNC(=O)CCNC(=O)OCC(F)(F)F)c1ccsc1 (stereo unspecified) | -11.09% |
| CCc1cc(NCCc2ccc(O)cc2)n2nccc2n1 | 12.11% |
| O=C(c1ncccn1)N1C[C@@H]2COC[C@]2(COCc2cccnc2)C1 | 11.05% |
| CCN(CC)C(=O)CSc1ncc[nH]1 | 45.3% |

| SMILES | Percent Effect |
| --- | --- |
| CCN(CC)c1ncccc1CNC(=O)c1cc2nc(C)cc(C)n2n1 | -11.51% |
| CC(C)c1nn(C)c(N(C)C)c1CNCC(O)c1ccccc1 (stereo unspecified) | 92.25% |
| Cc1cccc(NS(=O)(=O)c2cc3c(c(C(=O)O)c2)OCCO3)c1 | 105.7% |
| Cc1noc(C(C)N2CCC(c3nc4ccccc4[nH]3)CC2)n1 (stereo unspecified) | -1.749% |
| CN(Cc1cc2n(n1)CCNC2)Cc1cc(-c2ccccn2)no1 | -13.42% |
| O[C@H]1[C@H](NCCc2cnccn2)c2ccccc2C12CCNCC2 | 1.46% |
| CCN1Cc2cc(OC)ccc2N(CC(C)(C)O)CCC1=O | 102.5% |
| CC(C)Oc1ccc(CN2CCC(c3n[nH]c4ncccc34)CC2)cc1 | 97.82% |
| CCOc1ccc(-n2nc(C)c(CC(C)=O)c2C)cc1C(N)=O | -4.424% |
| COc1ccc(-c2nc(C3CCNCC3)cc3c2ncn3C)cc1.Cl.Cl | -43.66% |
| COCC1c2c(cnn2C)CCN1C(=O)c1cc(C)on1.O=C(O)C(F)(F)F (stereo unspecified) | 103.5% |
| O=C(O)[C@]12CCCN(Cc3ccncc3)[C@@H]1CCN(c1cnccn1)C2 | 15.13% |
| Cc1nc(CN2C[C@H]3C[C@H](C(=O)NCC4CC4)N(C)[C@H]3C2)cs1.O=C(O)C(F)(F)F.O=C(O)C(F)(F)F.O=C(O)C(F)(F)F | 116.2% |
| Cc1cc2ncn(C[C@]3(O)CCCN4CCCC[C@@H]43)c2cc1C | 111.8% |
| COCCCS(=O)(=O)N1CCN(Cc2cccn2C)CC1 | -42.29% |
| Cc1cc(CN(C)Cc2csc(-c3ccc(C(C)C)cc3)n2)no1 | -4.334% |
| CCc1nnc2n1CCN(C(=O)C(OC)c1ccccc1)C2 (stereo unspecified) | -1.714% |
| CC(C)NC(=O)[C@@H]1Cc2[nH]cnc2CN1CCCc1ccccc1 | -2.135% |
| CC(C(=O)N1CCCN(Cc2cnn(C(C)C)c2)CC1)n1ccnc1 (stereo unspecified) | 86.84% |
| O=C(c1ccc2nccn2c1)N1CCC(CCn2cccn2)CC1 | -0.54% |
| Cc1nc(-c2ccc(C(=O)O)cc2)cc(C2CCCN(C(C)C)C2)n1 (stereo unspecified) | 96.58% |
| CSc1ccc(CN2CCCC3(CNC(=O)c4ccccc4O3)C2)cc1 (stereo unspecified) | 103.9% |
| Cc1ncsc1CNC(=O)N1CCN(Cc2ccccc2)C[C@H]1C | 1.865% |
| C1CC(CN2CCCCC2C2OCCO2)C1 (stereo unspecified) | 19.65% |

| SMILES | Percent Effect |
| --- | --- |
| CN(C)c1cc(C(=O)Nc2ccccc2C(=O)NC(C)(C)C)ccn1 | 0.03536% |
| Cn1ccc(C(=O)N2CCC(Cc3cccc4cccnc34)C2)n1 (stereo unspecified) | -6.832% |
| Cc1noc(C2CCCN(C(=O)c3ccc(Br)o3)C2)n1 (stereo unspecified) | -1.818% |
| Cc1cnc(N2CCc3ncnc(N4CCN(C)CC4)c3CC2)nc1.O=C(O)C(F)(F)F | -5.23% |
| COc1nc(N2CCC(CC(N)=O)CC2)ncc1Br | 4.929% |
| Cc1noc(C)c1CNC(=O)N1CCC(CN2CCC(C)CC2)CC1 | 0.5097% |
| CCOCCCNC(=O)c1cccn1Cc1cccnc1 | -15.39% |
| CC(C)S(=O)(=O)CC(=O)N1CCCC(n2ccnc2)C1 (stereo unspecified) | 0.06667% |
| CC(=O)N1CCCC(c2nccnc2-c2ccc(CO)cc2)C1 (stereo unspecified) | 179.5% |
| CN(Cc1ncnn1C)C(=O)CCCn1ccc2cc(Cl)ccc21 | 8.375% |
| Cc1nc2c(c(NCc3cnc4c(c3)CCC4)n1)CNC2 | 90.56% |
| Cc1cc(CN2CCC(C3CCN(CCc4ccccc4)C3)CC2)[nH]n1 (stereo unspecified) | -6.326% |
| Cn1c(NC(=O)CNC(=O)C2CCCC2)nc2cc(Cl)ccc21 | 10.58% |
| CNC(=O)Cc1ccc(NC(=O)NCc2ncc(C)s2)cc1 | -0.2896% |
| CCn1cc(NC(=O)CN2C(=O)CC(C)(C)c3ccccc32)cn1 | 116.8% |
| OC[C@@H](O)CN(CCC(F)(F)F)c1ncccn1 | -5.207% |
| CCn1cnc(NC(=O)N2CCC(c3ccc(Cl)cc3)C2)n1 (stereo unspecified) | -2.672% |
| O=C(c1ccc(F)c(F)c1)N1CCCSCC1CN1CCCC1 (stereo unspecified) | 1.047% |
| O=C(NCCn1cccc1)C1CCCN(C2CCCC2)C1 (stereo unspecified) | -8.525% |
| O=C(c1cnc(-c2ncccn2)s1)N1CCCC1Cn1cccn1 (stereo unspecified) | 93.22% |
| CC1CCN(CCNC(=O)C2CCN(C(=O)C3CC3)CC2)CC1 | 7.892% |
| Cc1ccc(C)c(CS(=O)(=O)CC(=O)Nc2ccc(F)cc2F)c1 | -7.067% |
| CN(C)Cc1cccc(C(=O)N2CCCC(n3cncn3)C2)c1 (stereo unspecified) | 139.2% |
| Cc1cnc(N2CCC3(CCN(Cc4csc(C)n4)C3=O)C2)nc1.O=C(O)C(F)(F)F (stereo unspecified) | 101.3% |

| SMILES | Percent Effect |
| --- | --- |
| Cc1cnn(CC2CCCCN2C(=O)c2ccc(C#N)c(C)n2)c1 (stereo unspecified) | 2.901% |
| Cc1noc(C)c1CNC(=O)Nc1ccc(N2CCOC(C)C2)cc1 (stereo unspecified) | 95.8% |
| Cc1cc(C)nc(NC2CCC(=O)N(C)C2)n1 (stereo unspecified) | -12.68% |
| CCN(CC1CCOC1)C(=O)c1cc(F)ccc1N1CCN(C)CC1 (stereo unspecified) | 87.35% |
| CC(=O)N1CC[C@]2(O)CCN(Cc3nc(C)c[nH]3)C[C@@H]2C1 | -2.174% |
| CC(NC(=O)N1CCN(c2ccccc2)CC1)c1nncn1C (stereo unspecified) | 1.482% |
| COc1cccc(CN2CCN(CC(C)C)C(=O)C2C)c1O (stereo unspecified) | -13.51% |
| CC(C)c1noc(CCC(=O)N2CCCC(n3ccnc3)C2)n1 (stereo unspecified) | 13.44% |
| CCOc1cc(NC(=O)N(C)Cc2ncnn2C)ccc1C | -12.81% |
| O=C(NCC1CC1)C1CN(c2ncccn2)Cc2ccnn2C1.O=C(O)C(F)(F)F.O=C(O)C(F)(F)F (stereo unspecified) | 106% |
| CCOc1ncccc1NC(=O)NCC(O)c1ccccc1OC (stereo unspecified) | -2.656% |
| CC(C)NC(=O)NCCn1cnc(C2CCCC2)cc1=O | -0.7993% |
| CC(NC(=O)NCc1cccnc1N(C)C)c1cccs1 (stereo unspecified) | 91.27% |
| CN1C(Cn2cccn2)C[C@@H]2CN(Cc3nccs3)CC[C@@H]21 (stereo partly specified) | 108% |
| CN1CCC2(CCCN(C(=O)c3cncn3C)C2)CC1.O=C(O)C(F)(F)F | -6.177% |
| Cn1cnnc1C1CCCN(C(=O)NCc2cc[nH]n2)C1 (stereo unspecified) | -3.292% |
| COCCC(=O)N1C[C@H](C(C)C)[C@@H](N(C)C)C1 | 108.6% |
| CS(=O)(=O)CCCC(=O)Nc1cc(-c2cccc(F)c2F)n[nH]1 | 87.07% |
| Cc1nc(C)c(C(=O)N2CCc3[nH]nc(COc4ccccc4)c3C2)s1 | 5.403% |
| CCNC(=O)N1CC[C@H]2CC(=O)N(CCN3CCNC3=O)CC[C@H]2C1 | 12.62% |
| Cc1cc(=O)[nH]c(SC(C)C(=O)N2CCCN(C3CCCC3)CC2)n1 (stereo unspecified) | -14.72% |
| Cc1cccc(C)c1NC(=O)CCNC(=O)c1ccoc1 | 6.824% |
| CN(Cc1nc(N)c2ccccc2n1)C1CCCN(c2cccnn2)C1 (stereo unspecified) | 10.49% |
| CCn1c(CN(C)C)nnc1C1CCN(Cc2cccc(OC)c2)CC1 | 12.38% |

From ChEMBL document CHEMBL3988442, “University of Dundee, Small-Polar-MMV Screening Library” (2021)
